Measured values taken from PubChem BioAssay (NCATS).
Records with an inconclusive call do not appear. Entries that show only a call come without a potency. Values without a mark were called inactive. Activity calls are given as the source filed them. Calls come from the whole dose curve; as a rule, active = well fitted inhibition curve with a large enough effect; inconclusive = small, poorly fitted or top-dose-only effect; inactive = no such curve, though single readings can be large or run the other way. *1 amine or outer side, *2 acyl side, *3 side chain or, on linkers, in order; H or OH if unused. Where a SMILES comes first, the peptide text is derived from it. [ ]: non-standard residue; d: D form. ξ: configuration not given here. ξTyr(βOH) = NC(C(=O)O)C(O)c1ccc(O)cc1; X13 = O=C(C(CC(O)CO)O[*:1])[*:2]; NMeV = CN[CH](C(=O)O)C(C)C; NMeA = CN[CH](C)C(=O)O; βAla = NCCC(=O)O

How the values were obtained:
[1] = tested on: Zika virus NS2B-NS3 protease (unlinked complex); experiment: Primary screen GU Rhodamine qHTS for Zika virus inhibitors: Unlinked NS2B-NS3 protease assay (AID 1347159); note: nearly all actives have a fitted effect of over 60% in size
How it was run: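 Noncovalent NS2B hydrophilic domain/NS3 protease complex (25 nM final) in 10 mM Tris-HCl pH 8.0, 0.01% Tween 20, preincubated 15 min with compounds (up to 114 microM), then 1.5 microM Rhodamine110 substrate. Fluorescence change over 15 min fitted to 4-parameter Hill.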

[2] = tested on: Zika virus NS2B-NS3 protease (linked construct); experiment: Primary screen NINDS Rhodamine qHTS for Zika virus inhibitors (AID 1347160); note: nearly all actives have a fitted effect of over 55% in size
How it was run: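 Purified NS2B-NS3 protease with the NS2B hydrophilic domain joined by a flexible linker (25 nM) in 10 mM Tris-HCl pH 8.0, 0.01% Tween 20, preincubated 15 min at RT with compound; Rhodamine110 peptide substrate 1.5 µM; fluorescence change over 15 min; 4-parameter Hill fit.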
Potency is the fitted concentration of half-maximal effect.

SMILES: CCC1OC(=O)C(C)CC(C)C(=O)/C(C)=C/C(C)C(=O)/C=C/C1(C)O (stereo unspecified)
- Potency [1]: inactive
- Potency [2]: inactive

SMILES: COc1cc(CO)ccc1O[C@@H]1O[C@H](CO)[C@@H](O)[C@H](O)[C@H]1O
- Potency [1]: inactive
- Potency [2]: inactive

SMILES: CC(C)C1(O)C=C2C(=O)CC3C(C)(C(=O)O)CCCC3(C)C2CC1 (stereo unspecified)
- Potency [1]: inactive
- Potency [2]: inactive

SMILES: COC1OC(O)C2(CCC3(O2)C(C)CC2OC(=O)C4(C)CCCC3(C)C24)C1O (stereo unspecified)
- Potency [1]: inactive
- Potency [2]: inactive

SMILES: CCc1cccc2c3c([nH]c12)[C@@](CC)(CC(=O)O)OCC3
- Potency [1]: inactive
- Potency [2]: inactive

SMILES: CCOC(=O)C(CCc1ccccc1)NC1CCCN2CCCC(C(=O)O)N2C1=O (stereo unspecified)
- Potency [1]: inactive
- Potency [2]: inactive

SMILES: C[C@]12CC/C(=N\OCC(=O)O)C=C1CC[C@@H]1[C@@H]2[C@@H](O)C[C@@]2(C)[C@H]1CC[C@]2(O)C(=O)CO
- Potency [1]: inactive
- Potency [2]: inactive

SMILES: CC(=O)OC1CC(C(C)(C)O)OC2CCC3(C)OC4=C(C(=O)C=C5C(C)C(OC(C)=O)C6(C)C(C)OC546)C(O)C3C12C (stereo unspecified)
- Potency [1]: inactive
- Potency [2]: inactive

SMILES: N#CC1C(=O)N=C(c2cc(Cl)ccc2O)C=C1c1cc(OCc2ccccc2)cc(OCc2ccccc2)c1 (stereo unspecified)
- Potency [1]: inactive
- Potency [2]: inactive

SMILES: C[C@H]1CC(=O)C2=C(C1)C(O)C(O)[C@@]1(O)[C@H]2C(=O)c2cccc(O)c2[C@@H]1O (stereo partly specified)
- Potency [1]: inactive
- Potency [2]: inactive

SMILES: CC(C)C1NC(=O)CNC(=O)C2CCCN2C(=O)C(Cc2c[nH]c3ccccc23)NC(=O)CNC(=O)C(C(O)c2ccc(O)cc2)NC(=O)CNC1=O (stereo unspecified) (cyclo(G[ξTyr(βOH)]GWPGV); configuration not given here)
- Potency [1]: inactive
- Potency [2]: inactive

SMILES: CC(=O)OC(C)(C)/C=C/C(=O)[C@](C)(O)C1[C@H](O)C[C@@]2(C)[C@@H]3CC=C4[C@@H](C[C@H](O[C@@H]5O[C@H](CO)[C@@H](O)[C@H](O)[C@H]5O)C(=O)C4(C)C)[C@]3(C)C(=O)C[C@]12C (stereo partly specified)
- Potency [1]: inactive
- Potency [2]: inactive

SMILES: C=C[C@@](C)(CCC=C(C)C)O[C@@H]1O[C@H](CO[C@@H]2OC[C@H](O)[C@H](O)[C@H]2O)[C@@H](O)[C@H](O)[C@H]1O
- Potency [1]: inactive
- Potency [2]: inactive

SMILES: C=C(C(=O)O)[C@@H]1CC[C@@]2(C)CCC[C@@](C)(O)[C@@H]2C1
- Potency [1]: inactive
- Potency [2]: inactive

SMILES: COc1cncc(C#Cc2ccccn2)c1
- Potency [1]: inactive
- Potency [2]: inactive

SMILES: N[C@@H](CCNCc1ccc(Cl)cc1)C(=O)N1CCCCC1
- Potency [1]: inactive
- Potency [2]: inactive

SMILES: C/C=C(\C)C(=O)OC[C@H]1O[C@@H](O[C@H]2[C@@H](O[C@H]3O[C@H](COC(=O)/C(C)=C/C)[C@@H](O)[C@H](O)[C@H]3O[C@@H]3O[C@H](CO)[C@@H](O)[C@H](OC(=O)/C(C)=C/C)[C@H]3O)O[C@H](COC(=O)/C(C)=C/C)[C@@H](O)[C@@H]2O)[C@H](O)[C@@H](O)[C@@H]1O
- Potency [1]: inactive
- Potency [2]: inactive

SMILES: CC(=O)NC1C(OC2CCC3(C)C(CCC4(C)C3CC=C3C5CC(C)(C)CCC5(C(=O)O)C(O)CC34C)C2(C)C)OC(CO)C(O)C1O (stereo unspecified)
- Potency [1]: inactive
- Potency [2]: inactive

SMILES: COc1cc(/C=C/C(=O)OC[C@H]2O[C@@H](OC3OC=C(C(=O)O)C4C(O)CC(C)(O)C34)[C@H](O)[C@@H](O)[C@@H]2O)cc(OC)c1O (stereo partly specified)
- Potency [1]: inactive
- Potency [2]: inactive

SMILES: C[C@@H](NC(=O)c1cc(C(=O)N[C@@H](Cc2ccccc2)[C@H](O)CNC2CC2)cc(N(C)S(C)(=O)=O)c1)c1ccccc1
- Potency [1]: inactive
- Potency [2]: inactive

SMILES: OC[C@H]1O[C@@H](O[C@H]2[C@H](O)[C@@H](CO)O[C@@H](OCc3ccccc3)[C@@H]2O[C@@H]2OC[C@](O)(CO)[C@H]2O)[C@H](O)[C@@H](O)[C@@H]1O
- Potency [1]: inactive
- Potency [2]: inactive

SMILES: Cc1cn(-c2cc(NC(=O)c3ccc(C)c(Nc4nccc(-c5cnccn5)n4)c3)cc(C(F)(F)F)c2)cn1
- Potency [1]: inactive
- Potency [2]: inactive

SMILES: COC(=O)c1cc(OC)cc(OC)c1C(=O)c1c(OC)cc2c(c1O)C1CCC(O)C(C)(O2)O1 (stereo unspecified)
- Potency [1]: inactive
- Potency [2]: inactive

SMILES: CC(=O)O[C@@H]1C(=O)C(C)=C(CCC(C)CC(=O)O)[C@@]2(C)CCCC(C)(C)C12 (stereo partly specified)
- Potency [1]: inactive
- Potency [2]: inactive

SMILES: Cc1ncc(NC(=O)c2ccc(CN3CCN(C)CC3)c(C(F)(F)F)c2)cc1Nc1nccc(-c2cccnc2)n1
- Potency [1]: inactive
- Potency [2]: inactive

SMILES: CC1(C)CC[C@]2(C(=O)O[C@@H]3O[C@H](CO)[C@@H](O)[C@H](O)[C@H]3O)CC[C@]3(C)C(=CCC4[C@@]5(C)CC[C@H](O[C@@H]6O[C@H](C(=O)O)[C@@H](O[C@@H]7O[C@H](CO)[C@@H](O)[C@H](O)[C@H]7O)[C@H](O)[C@H]6O)C(C)(C)C5CC[C@]43C)C2C1 (stereo partly specified)
- Potency [1]: inactive
- Potency [2]: inactive

SMILES: O=C(O)[C@H]1Cc2ccccc2CN1
- activity change, negative = inhibition [1]: -0.45% [at 11.5 µM]
- activity change, negative = inhibition [2]: 20.2% [at 4.91 µM]

SMILES: CC1(C)CC(NC(=O)C(=O)Nc2ccc(Cl)cc2)CC(C)(C)N1
- Potency [1]: inactive
- Potency [2]: inactive

SMILES: CC(=O)/C=C/C1(O)C(C)=CC(=O)CC1(C)C (stereo unspecified)
- Potency [1]: inactive
- Potency [2]: inactive

SMILES: CC(=O)NC(Cc1c[nH]c2ccccc(=O)c12)C(=O)O (stereo unspecified)
- Potency [1]: 22.4 µM (active)
- Potency [2]: 15.8 µM (active)

SMILES: CCNC(=O)OC1CCN(c2nncc3cc(OC)c(OC)cc23)CC1
- Potency [1]: inactive
- Potency [2]: inactive

SMILES: O=C(CCCCC1CCCCC1)N1CCC(c2cnc[nH]2)CC1
- Potency [1]: inactive
- Potency [2]: inactive

SMILES: CCC(C)C1NC(=O)C2CCCN2C(=O)C(CC(O)CO)OC(=O)CCNC(=O)C(C)N(C)C(=O)C(C(C)C)N(C)C1=O (stereo unspecified) (cyclo([X13]PI[NMeV][NMeA][βAla]); configuration not given here)
- Potency [1]: inactive
- Potency [2]: inactive

SMILES: CC(=O)OC1C(O)C(C)(O)C(/C=C/C(=O)O)C2(C)CCCC(C)(C)C12 (stereo unspecified)
- Potency [1]: inactive
- Potency [2]: inactive

SMILES: C=C1CC[C@]2(C(=O)O[C@@H]3O[C@H](CO)[C@@H](O)[C@H](O)[C@H]3O)CC[C@]3(C)C(=CCC4[C@@]5(C)C[C@H](O)[C@@H](O[C@@H]6O[C@H](C(=O)O)[C@@H](O)[C@H](O)[C@H]6O)[C@](C)(C=O)C5CC[C@]43C)C2C1 (stereo partly specified)
- Potency [1]: inactive
- Potency [2]: inactive

SMILES: C/C=C/C=C/[C@@H]1O[C@](O)([C@H](CC)C(=O)NC/C=C/C=C(\C)[C@@H](OC)[C@@H](C)[C@@H]2O[C@H](/C=C/C=C/C=C(\C)C(=O)c3c(O)ccn(C)c3=O)[C@H](O)[C@@H]2O)[C@H](O)[C@H](O)C1(C)C
- Potency [1]: inactive
- Potency [2]: inactive

SMILES: CC(=O)OC1C(CO)OC(O[C@H]2[C@H](OC(=O)[C@]34CCC(C)(C)C[C@H]3C3=CCC5[C@@]6(C)CC[C@H](O[C@@H]7O[C@H](C(=O)O)[C@@H](O)[C@H](O[C@@H]8OC[C@@H](O)[C@H](O)[C@H]8O)[C@H]7O[C@@H]7O[C@H](CO)[C@H](O)[C@H](O)[C@H]7O)[C@@](C)(C=O)C6CC[C@@]5(C)[C@]3(C)C[C@H]4O)O[C@H](C)[C@H](OC3OC(C)C(OC4OCC(O)C(O)C4O)C(O)C3O)[C@@H]2O)C(O)C1O (stereo partly specified)
- activity change, negative = inhibition [1]: 21.3% [at 19.1 µM]
- Potency [2]: inactive

SMILES: C=C(C(=O)OC)[C@]12O[C@@](C)(CC[C@@]3(O)/C(=C\C)C(=O)O[C@]3(C)C[C@@H]1OC(=O)C(CO)CN1CCCC1C(=O)O)CC2=O (stereo partly specified)
- Potency [1]: inactive
- Potency [2]: inactive

SMILES: CC(C)(O)C1CCC2(C)CCCC(C)(O)C2C1 (stereo unspecified)
- Potency [1]: inactive
- Potency [2]: inactive

SMILES: COC(=O)/C=C/c1ccc(O[C@@H]2O[C@H](CO)[C@@H](O)[C@H](O)[C@H]2O)cc1
- Potency [1]: inactive
- Potency [2]: inactive

SMILES: CC(=O)O[C@H]1[C@H](OC(=O)C(C)C)[C@]2(C)OC3(CC[C@]2(C)[C@H]2CCC[C@]4(CO4)[C@]12C)COC(=O)C3 (stereo partly specified)
- Potency [1]: inactive
- Potency [2]: inactive

SMILES: CC(C)=CCC[C@](C)(O[C@@H]1O[C@H](CO)[C@@H](O)[C@H](O)[C@H]1O)[C@H]1CC[C@]2(C)[C@@H]1[C@H](O)CC1[C@@]3(C)CC[C@H](O)C(C)(C)C3[C@@H](O[C@@H]3O[C@H](CO)[C@@H](O)[C@H](O)[C@H]3O[C@@H]3O[C@@H](C)[C@H](O)[C@@H](O)[C@H]3O)C[C@]12C (stereo partly specified)
- Potency [1]: inactive
- Potency [2]: inactive

SMILES: CCOC(=O)C(CCc1ccccc1)NC(C)C(=O)N1Cc2ccccc2CC1C(=O)O (stereo unspecified)
- Potency [1]: inactive
- Potency [2]: inactive

SMILES: COC(=O)C[C@@H]1C(C(=O)O)=CO[C@@H](O[C@@H]2O[C@H](CO)[C@@H](O)[C@H](O)[C@H]2O)/C1=C\COC(=O)/C=C/c1ccc(O)c(OC)c1
- Potency [1]: inactive
- Potency [2]: inactive

SMILES: COC(=O)C1=COC(OC2OC(CO)C(O)C(O)C2O)C2C(C)C(OC(=O)/C=C/c3ccc(O)cc3)C(O)C12 (stereo unspecified)
- Potency [1]: 28.2 µM (active)
- Potency [2]: inactive

SMILES: CCCN(CCN1CCN(c2ccccc2OC)CC1)C1CCc2ncsc2C1 (stereo unspecified)
- Potency [1]: inactive
- Potency [2]: inactive

SMILES: CC(CCc1ccc(O)cc1)O[C@@H]1O[C@H](CO[C@@H]2OC(CO)[C@H](O)[C@H]2O)[C@@H](O)[C@H](O)[C@H]1O (stereo partly specified)
- Potency [1]: inactive
- Potency [2]: inactive

SMILES: COc1cc(O)cc(O[C@@H]2O[C@H](CO)[C@@H](O[C@@H]3OC[C@](O)(CO)[C@H]3O)[C@H](O)[C@H]2O)c1OC
- Potency [1]: inactive
- Potency [2]: inactive

SMILES: COC(=O)C(CC1(O)c2ccccc2N2C(=O)C(CC(C)C)NC21)n1cnc2ccccc2c1=O (stereo unspecified)
- Potency [1]: inactive
- Potency [2]: inactive

SMILES: Cc1cc(-c2nncc3c(C(C)(C)C)c(OCc4ncnn4C)nn23)no1
- Potency [1]: inactive
- Potency [2]: inactive

SMILES: O=C(O)CC1CCC(c2ccc(NC(=O)c3nnc(Nc4ccc(F)c(F)c4)o3)cc2)CC1 (stereo unspecified)
- Potency [1]: 14.1 µM (active)
- Potency [2]: 14.1 µM (active)

SMILES: CC1(C)CC[C@]2(C(=O)O[C@@H]3O[C@H](CO)[C@@H](O)[C@H](O)[C@H]3O)CC[C@]3(C)C(=CCC4[C@@]5(C)C[C@@H](O)[C@H](O)[C@@](C)(CO)C5[C@H](O)C[C@]43C)C2C1 (stereo partly specified)
- Potency [1]: inactive
- Potency [2]: inactive

SMILES: CC1(CO)CCCC2(C)C1C(OC(=O)c1ccccc1)CC1C(=O)OCC12O (stereo unspecified)
- Potency [1]: inactive
- Potency [2]: inactive
